Results on one molecule are retold here after PubChem BioAssay (NCATS).

The nature of assay [1]: AP1 Signaling Pathway (AID 357; active = well fitted curve in either direction with a large enough effect, not every such curve was filed as active; note: % is set by controls: 0 for no effect and ±100 for the full control effect). To be noted: ME-180 AP-1-bla reporter, EGF-induced, beta-lactamase ratio, 5 h; at 38 µM (top of the series). Put shortly:
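AP-1-bla ME-180 cells with beta-lactamase reporter under AP-1 response element, stimulated with EC50 EGF; compounds titrated, 5 hours at 37 degrees Celsius. CCF4 read at 460/530 nm ratio; positive and negative modulators judged by AC50.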

For assay [2], the target named is Cytochrome P450 1A2 (Homo sapiens) (UniProt P05177). Kind of assay: p450-cyp1a2 (AID 410; calls by dose curve). The settings on record: recombinant CYP1A2, luciferin-ME demethylation, luminescence; series mostly up to 57 µM. The essentials: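 Human CYP1A2 (20nM) demethylated Luciferin-ME at its Km (100uM) in 100mM KPO4. After 10 min compound preincubation, NADPH regeneration ran the reaction 60 min at room temperature. Luciferin was read by luminescence, normalized to 57 uM furafylline.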
Cytochrome P450 1A2 (Homo sapiens), sequence (P05177 whole entry, looked up): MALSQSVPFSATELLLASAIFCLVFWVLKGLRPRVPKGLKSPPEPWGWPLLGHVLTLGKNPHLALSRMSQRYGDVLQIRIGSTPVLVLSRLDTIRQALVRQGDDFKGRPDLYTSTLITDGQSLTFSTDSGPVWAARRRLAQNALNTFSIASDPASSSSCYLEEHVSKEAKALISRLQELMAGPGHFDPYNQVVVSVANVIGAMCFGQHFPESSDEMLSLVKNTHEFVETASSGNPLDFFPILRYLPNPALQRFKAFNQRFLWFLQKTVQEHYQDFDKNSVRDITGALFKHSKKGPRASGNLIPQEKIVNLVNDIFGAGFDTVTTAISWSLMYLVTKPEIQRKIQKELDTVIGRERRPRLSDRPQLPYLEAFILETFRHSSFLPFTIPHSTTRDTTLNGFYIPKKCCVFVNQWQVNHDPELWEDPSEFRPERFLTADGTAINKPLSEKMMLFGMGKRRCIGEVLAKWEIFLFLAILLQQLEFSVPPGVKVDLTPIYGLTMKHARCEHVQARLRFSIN

Assay [3] is described as follows: NFAT Signaling Pathway (AID 444; active = well fitted curve in either direction with a large enough effect, not every such curve was filed as active;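 note: carbachol stimulus at about its EC50 of 1 µM final; % is set by controls: 0 for no effect and ±100 for the full control effect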). The settings on record: Jurkat NFAT-bla M1, carbachol, beta-lactamase ratio, 5 h; at 38 µM (top of the series). Put shortly: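 Jurkat cells carrying an NFAT-driven β-lactamase reporter and co-transfected muscarinic M1 receptor were treated with compound plus carbachol (1 uM final, an EC50 level) for 5 h at 37 °C. CCF4 loading followed for 1 h at RT; 460/530 nm ratio gave %activity.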

Assay [4] can be described thus: Stat Signaling Pathway (AID 446; active = well fitted curve in either direction with a large enough effect, not every such curve was filed as active;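 note: ME-180 cervical cancer cells given 40 pM IL-6 alongside compound; SIE-controlled beta-lactamase reporter measured as 460/530 nm FRET emission ratio; % is set by controls: 0 for no effect and ±100 for the full control effect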). To be noted: ME-180 SIE beta-lactamase reporter, IL-6 stimulated, 5 h; at 38 µM (top of the series). Put shortly: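 Reporter line: ME-180 cervical carcinoma, SIE-beta-lactamase. Treatment: compound with 40 pM IL-6, 5 hrs, 37 C, in low-serum OPTI-MEM with 10 mM HEPES pH 7.3. Detection: 460/530 nm fluorescence.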
Assay [5] concerns the target Glucocorticoid receptor (Homo sapiens) (UniProt P04150). Kind of assay: GR-GFP Redistribution (AID 450;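 active = compounds whose dose series gives a full or clear partial fitted curve of increased nuclear translocation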; note: potency is the fitted concentration of half-maximal effect). To be noted: U2OS GR-GFP nuclear translocation, laser cytometry, 2 h.
Assay [6] shares this target. The assay can be described thus: GR-EFC Redistribution (AID 451; calls by dose curve; note: potency is the fitted concentration of half-maximal effect). To be noted: CHO-K1 GR-EFC translocation, beta-gal luminescence, 2 h. Put shortly:
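CHO-K1 cells stably expressing nuclear-localized β-gal enzyme acceptor and GR fused C-terminally to the enzyme donor fragment; ligand-driven nuclear translocation restores β-gal by complementation. Compounds titrated up to 46 uM final, 2 h at 37 °C; luminescence read.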

For assay [7], the target named is Mitogen-activated protein kinase 10 (Mus musculus) (UniProt Q61831). Kind of assay: JNK3 AlphaScreen Assay (AID 530; active = well fitted curve in either direction with a large enough effect, not every such curve was filed as active;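 note: kinase came from lysate of stimulated human HepG2 cells; signal reports phosphorylation of biotinylated GST-cJun 1-79 at Ser73 with 10 µM ATP; % is set by controls: 0 for no effect and ±100 for the full control effect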). The settings on record: JNK3 lysate, c-Jun phosphorylation; series mostly up to 57.1 µM. The essentials:
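JNK3 came from HepG2 lysates pre-activated with IL-1beta and TNF-alpha and phosphorylated biotinylated GST-cJun (1-79) at 10 uM ATP, pH 7.6, room temperature. Compounds were titrated. AlphaScreen signal used anti-phospho-cJun (Ser73) antibody.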
(In general: In Alpha technology, singlet oxygen from a donor bead excites a nearby acceptor bead.)

Assay [8] addresses 3',5'-cyclic-AMP phosphodiesterase 4B (Homo sapiens) (UniProt Q07343). The assay can be described thus: qHTS Assay for Inhibitors of PDE-IV (AID 607; active = well fitted activation curve with a large enough effect in the main read-out, with a control signal flat, not every such curve was filed as active; note: % of control where 0% means no effect). The settings on record: HEK293 ACTOne CNG channel cells, membrane potential fluorescence; series mostly up to 22.9 µM. The essentials: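 Cell-based read-out of cAMP via a modified cyclic nucleotide-gated channel and membrane potential dye (535/590 nm) in HEK293 cells expressing PDE4 endogenously. Compounds tested up to 22.9 uM final; 100 uM RO 20-1724 reference.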
On the technique in general: In qHTS, concentration-response curves come from the screen itself.

Assay [9] concerns the target Guanine nucleotide-binding protein G(i) subunit alpha-1 (Homo sapiens) (UniProt P63096). Kind of assay: qHTS Assay for Inhibitors of RGS12 GoLoco Motif Activity (Green Fluorophore) (AID 879).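 Note: 0% = labeled peptide with Gαi1 and full inhibition = labeled peptide alone without protein; negative values mean loss of peptide binding seen as reduced polarization.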 To be noted: Galphai1/FITC-RGS12 GoLoco peptide, fluorescence polarization; series mostly up to 57.1 µM. Put shortly:
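Fluorescence polarization assay: 50 nM Gαi1 with 10 nM FITC-labeled RGS12 GoLoco peptide in 10 mM Tris pH 7.5, 150 mM NaCl, 0.1 mM GDP, 0.05% NP40, 10 min at room temperature with compound.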

The target of assay [10] is Cytochrome P450 2C9 (Homo sapiens) (UniProt P11712). Kind of assay: qHTS Assay for Inhibitors and Substrates of Cytochrome P450 2C9 (AID 883). Note: % is set by controls: 0 for no effect and ±100 for the full control effect; nearly all actives have a fitted effect of over 60% in size. To be noted: recombinant CYP2C9, luciferin-H luminescence, 60 min; series mostly up to 57.1 µM. The essentials:
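CYP2C9 deoxyluciferin hydroxylation, 37C, 60 min with NADPH regeneration; 10nM enzyme, 100uM Luciferin-H (KM). Glo detection reagent stopped reaction; luminescence normalized to sulphaphenazole (57uM) full inhibition.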

In assay [11] the target is Cytochrome P450 2D6 (Homo sapiens) (UniProt P10635). Kind of assay: qHTS Assay for Inhibitors and Substrates of Cytochrome P450 2D6 (AID 891).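 Note: luciferin methyl ether substrate demethylated by CYP2D6 with NADPH regeneration; % is set by controls: 0 for no effect and ±100 for the full control effect; nearly all actives have a fitted effect of over 60% in size.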 To be noted: recombinant CYP2D6, luciferin-ME EGE luminescence; series mostly up to 57.1 µM. The essentials: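 Human CYP2D6 (5 nM) with 30 uM Luciferin-ME EGE (at Km) in 100 mM KPO4, compound preincubated 10 min, then NADPH regeneration system for 60 min at room temperature. Luciferin read by luminescence; normalized to 1.43 uM quinidine.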

Assay [12] addresses Cytochrome P450 2C19 (Homo sapiens) (UniProt P33261). Kind of assay: qHTS Assay for Inhibitors and Substrates of Cytochrome P450 2C19 (AID 899). Note: % is set by controls: 0 for no effect and ±100 for the full control effect; nearly all actives have a fitted effect of over 60% in size. The settings on record: recombinant CYP2C19, luciferin-H EGE luminescence; series mostly up to 57.1 µM. Put shortly: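 In 50mM KPO4, the reaction held 5nM enzyme and KM-level (10uM) Luciferin-H EGE; it ran 60 min at 37C after NADPH regeneration and a 10 min compound preincubation. Luminescence values were scaled to 57uM ketoconazole as complete inhibition.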

Assay [13] in a line: Confirmation and Secondary Assay for Modulators of Hemoglobin Beta Chain Splicing at IVS2 654 locus (AID 910).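 Note: per-well total GFP intensity by laser scanning cytometry after 2-day treatment; % of control where 0% means no effect.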 To be noted: HeLa EGFP-654 splicing reporter, GFP fluorescence, 48 h; series mostly up to 46.1 µM. The essentials:
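HeLa cells stably carrying EGFP interrupted by mutant beta-globin IVS2-654 intron (CMV-driven) were treated with compound for 2 days at 37C; corrected splicing was scored as total peak GFP intensity per well (488 nm excitation, 500-520 nm emission).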

The nature of assay [14]: qHTS Assay for Identification of Small Molecule Agonists for Thrombopoietin (TPO) Signaling Pathway (AID 917). Note: % is set by controls: 0 for no effect and ±100 for the full control effect. The settings on record: TPO signaling pathway reporter cells, agonist qHTS, stimulated with TPO at its EC50; series mostly up to 38.5 µM. The essentials: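 Luminescence from a Glycoprotein IIb promoter–driven luciferase reporter served as read-out in murine Ba/F3 cells carrying the human TPO receptor. Cells, deprived of IL-3 overnight, received compounds with 26 pM TPO and were incubated 24 hrs at 37 C.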

Assay [15] in a line: Confirmation and Secondary Assay for Modulators of Hemoglobin Beta Chain Splicing at IVS2 705 locus (AID 930).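 Note: GFP fluorescence per well restored by corrected splicing of the IVS2-705 intron in EGFP; % of control where 0% means no effect.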 The settings on record: HeLa EGFP-705 splicing reporter, GFP fluorescence, 48 h; series mostly up to 46.1 µM. Put shortly: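 Secondary splice-site specificity test uses HeLa expressing CMV-driven EGFP interrupted by IVS2-705; cells were treated 2 days at 37C with 500 nM antisense PNA as positive control.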

Assay [16] addresses Muscarinic acetylcholine receptor M1 (Rattus norvegicus) (UniProt P08482). The assay can be described thus: qHTS Assay for Antagonists of Acetylcholine Muscarinic M1 Receptor: Measurement of IP-One Response (AID 944). Note: nearly all actives have a fitted effect of over 75% in size. The settings on record: CHO-M1 cells, IP-One HTRF, antagonist mode; series mostly up to 46.1 µM. Put shortly:
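CHO cells expressing rat M1 receptor, recovered overnight, were pre-incubated 10 min with compound, then stimulated 30 min with carbachol at EC80 (200 nM) in LiCl-containing buffer, pH 7.4. IP1 accumulation was read by HTRF (620/665 nm).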

The target in assay [17] is Pyruvate kinase (Leishmania mexicana) (UniProt Q27686). Kind of assay: qHTS Validation Assay for Inhibitors of Leishmania Mexicana Pyruvate Kinase (AID 945).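 Note: 0% = DMSO only neutral control wells.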 To be noted: purified L. mexicana pyruvate kinase, enzyme activity, E451W mutant enzyme; series mostly up to 57.5 µM. Put shortly:
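Read-out: luminescence from PKLight stop/detection reagent, data normalized to DMSO. Reaction: 0.2 nM E451W LmPYK, 0.5 mM PEP, 0.1 mM ADP, pH 7.2, 1 h room temperature.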

For assay [18], the target named is Pyruvate kinase PKM (Homo sapiens) (UniProt P14618). Kind of assay: qHTS Assay for Activators of Human Muscle Pyruvate Kinase (AID 954; active = well fitted curve in the direction sought with a large enough effect, not every such curve was filed as active;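 note: 0% = uninhibited enzyme and -100% = no enzyme or full thiadiazolimine inhibition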). To be noted: purified human muscle pyruvate kinase, luciferase-coupled luminescence, 1 h; series mostly up to 57.5 µM. The essentials: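 Human PKM2 activity is measured as ATP generation, detected by luciferase-coupled luminescence. The enzyme (0.1 nM) acts on 0.5 mM PEP and 0.1 mM ADP for 1 h at ambient temperature; data are normalized to uninhibited and full-inhibition wells.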

In assay [19] the target is Alpha-galactosidase A (Homo sapiens) (UniProt P06280). Kind of assay: Counterscreen for Glucocerebrosidase Inhibitors: qHTS Assay for Human alpha-Galactosidase at pH 4.5 (AID 992). Note: 0% is about no effect. To be noted: purified enzyme, fluorogenic substrate; series mostly up to 76.9 µM. Put shortly: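 Quantitative HTS: compounds tested from 0.7 nM up to 77 uM against 2 nM enzyme with 80 uM 4-MU alpha-D-galactopyranoside. The 20 min room-temperature reaction is stopped with 1M NaOH/1M glycine, pH 10.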
Alpha-galactosidase A (Homo sapiens), sequence (P06280 whole entry, looked up): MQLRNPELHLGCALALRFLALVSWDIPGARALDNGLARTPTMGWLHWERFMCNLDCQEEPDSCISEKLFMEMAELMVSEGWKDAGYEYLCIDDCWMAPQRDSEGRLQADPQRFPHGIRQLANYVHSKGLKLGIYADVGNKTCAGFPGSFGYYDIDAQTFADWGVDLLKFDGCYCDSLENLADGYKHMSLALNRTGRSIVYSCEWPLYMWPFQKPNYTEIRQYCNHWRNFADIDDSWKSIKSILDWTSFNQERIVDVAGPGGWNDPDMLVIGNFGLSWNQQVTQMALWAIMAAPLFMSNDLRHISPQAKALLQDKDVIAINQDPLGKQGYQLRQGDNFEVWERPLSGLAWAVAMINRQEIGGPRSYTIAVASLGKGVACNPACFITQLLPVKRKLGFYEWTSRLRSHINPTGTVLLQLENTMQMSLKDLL
(A counterscreen serves to expose hits that act by an unwanted route or on another target.)

Assay [20] addresses alpha-glucosidase (Oryza sativa, rice) (UniProt Q653V4). Kind of assay: Counterscreen for Glucocerebrosidase Inhibitors: qHTS Assay for Rice alpha-Glucosidase at pH 5.0 (AID 997).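 Note: 0% = full activity with enzyme and -100% = basal without enzyme.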 The settings on record: rice alpha-glucosidase enzyme activity; series mostly up to 76.9 µM. The essentials:
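Rice alpha-glucosidase (4 nM final) with 400 uM 4-methylumbelliferyl-alpha-D-glucopyranoside in citrate buffer pH 5.0, 20 min at room temperature, stopped at pH 10; fluorescence 365/440 nm, compounds 0.7 nM–77 uM, AC50 from Hill fits.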

Assay [21] can be described thus: Validation of Assay for Modulators of Lamin A Splicing (AID 1459; active = well fitted curve in the direction sought with a large enough effect in the signal ratio; the % refers to the signal ratio;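 note: cells exposed to compound for two days before reading; 0% is about no effect; ratio rise marks activators and ratio drop marks inhibitors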). To be noted: Lamin A splicing dual RFP/GFP fluorescence reporter; series mostly up to 9.22 µM. Put shortly:
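HeLa S3 lamin A-EGFP/DsRed2 stable clone, 600 cells/well, Opti-MEM 2% FBS; compounds by pin tool; 48 hrs, 37 °C/5% CO2; Acumen 488 nm scan, objects 10-100 um; GFP/RFP intensity ratio.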

Assay [22] is described as follows: qHTS Assay for Lipid Storage Modulators (AID 1519; calls by dose curve). The settings on record: Drosophila S3 cells, BODIPY lipid droplet/cell ratio, laser cytometry, cells loaded with oleic acid. Put shortly: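 Cells seeded at 5,000 per well were treated with compounds over a concentration series and loaded with oleic acid (400 uM, as added). Lipid droplet fluorescence (488 nm excitation, 500-530 nm channel) was read by laser-scanning cytometry and normalized to 20 uM Triacsin C.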

Where “and” joins values, the source holds several entries; their conditions need not be identical. Equal entries are not always repeated. Inconclusive results are not listed. Calls of active or inactive are those of the source. Unless noted, calls come from the whole dose curve; as a rule, active = well fitted curve in the direction sought with a large enough effect; inconclusive = small, poorly fitted or top-dose-only effect, or another doubt; inactive = no such curve, though single readings can be large; an effect the other way counts as inactive or inconclusive.

Glucocorticoid receptor (Homo sapiens), sequence (P04150 whole entry, looked up): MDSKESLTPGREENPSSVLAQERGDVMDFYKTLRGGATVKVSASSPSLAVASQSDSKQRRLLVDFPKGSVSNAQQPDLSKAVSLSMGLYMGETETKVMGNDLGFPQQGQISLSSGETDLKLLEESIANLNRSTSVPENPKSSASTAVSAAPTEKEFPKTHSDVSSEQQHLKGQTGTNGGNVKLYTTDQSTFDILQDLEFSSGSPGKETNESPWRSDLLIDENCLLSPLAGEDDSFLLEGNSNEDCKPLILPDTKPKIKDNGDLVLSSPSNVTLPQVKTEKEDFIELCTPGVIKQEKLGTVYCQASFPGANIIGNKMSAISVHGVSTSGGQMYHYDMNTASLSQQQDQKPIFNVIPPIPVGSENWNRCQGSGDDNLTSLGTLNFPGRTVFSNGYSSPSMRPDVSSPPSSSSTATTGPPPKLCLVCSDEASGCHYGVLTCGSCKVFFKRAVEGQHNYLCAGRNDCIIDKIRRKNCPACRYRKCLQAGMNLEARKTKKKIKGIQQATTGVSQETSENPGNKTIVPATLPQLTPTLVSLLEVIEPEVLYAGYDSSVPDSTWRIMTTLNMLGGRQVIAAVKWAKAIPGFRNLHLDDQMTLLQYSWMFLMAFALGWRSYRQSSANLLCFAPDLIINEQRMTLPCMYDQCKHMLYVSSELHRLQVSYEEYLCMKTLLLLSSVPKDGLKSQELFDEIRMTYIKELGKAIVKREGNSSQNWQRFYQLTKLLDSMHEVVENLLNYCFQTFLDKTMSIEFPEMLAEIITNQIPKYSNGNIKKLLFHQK
3',5'-cyclic-AMP phosphodiesterase 4B (Homo sapiens), sequence (Q07343 whole entry, looked up): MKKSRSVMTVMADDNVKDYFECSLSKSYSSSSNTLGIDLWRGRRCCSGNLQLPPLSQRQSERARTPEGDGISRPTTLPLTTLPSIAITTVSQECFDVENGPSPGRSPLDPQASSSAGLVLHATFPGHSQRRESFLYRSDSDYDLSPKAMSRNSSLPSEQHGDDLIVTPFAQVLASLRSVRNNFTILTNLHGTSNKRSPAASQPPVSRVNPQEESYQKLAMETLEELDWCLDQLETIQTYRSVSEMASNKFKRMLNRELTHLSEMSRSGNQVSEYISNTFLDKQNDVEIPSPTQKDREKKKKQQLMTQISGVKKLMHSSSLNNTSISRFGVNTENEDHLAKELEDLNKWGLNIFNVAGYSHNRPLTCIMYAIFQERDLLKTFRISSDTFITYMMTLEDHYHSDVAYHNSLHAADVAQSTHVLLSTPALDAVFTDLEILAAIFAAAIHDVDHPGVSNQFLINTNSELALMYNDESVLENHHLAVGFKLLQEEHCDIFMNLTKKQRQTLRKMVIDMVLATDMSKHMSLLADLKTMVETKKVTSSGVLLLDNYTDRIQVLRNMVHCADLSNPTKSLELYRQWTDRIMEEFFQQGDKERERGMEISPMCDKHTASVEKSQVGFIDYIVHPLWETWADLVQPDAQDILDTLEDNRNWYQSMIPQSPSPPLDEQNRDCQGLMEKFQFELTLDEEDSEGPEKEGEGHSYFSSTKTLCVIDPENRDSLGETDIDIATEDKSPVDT
Cytochrome P450 2C9 (Homo sapiens), sequence (P11712 whole entry, looked up): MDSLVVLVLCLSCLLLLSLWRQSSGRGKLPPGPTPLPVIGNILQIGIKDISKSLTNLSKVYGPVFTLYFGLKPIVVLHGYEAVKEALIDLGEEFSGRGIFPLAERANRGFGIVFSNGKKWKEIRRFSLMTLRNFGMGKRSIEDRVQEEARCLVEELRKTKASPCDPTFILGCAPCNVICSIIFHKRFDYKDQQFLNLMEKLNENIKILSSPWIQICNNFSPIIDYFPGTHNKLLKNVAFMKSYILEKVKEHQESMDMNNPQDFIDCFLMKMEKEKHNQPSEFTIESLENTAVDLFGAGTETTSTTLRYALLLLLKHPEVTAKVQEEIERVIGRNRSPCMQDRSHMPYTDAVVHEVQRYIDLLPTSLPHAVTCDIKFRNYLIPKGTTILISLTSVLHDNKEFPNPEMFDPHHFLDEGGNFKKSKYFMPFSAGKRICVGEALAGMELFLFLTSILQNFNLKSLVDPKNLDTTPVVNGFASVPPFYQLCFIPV
Guanine nucleotide-binding protein G(i) subunit alpha-1 (Homo sapiens), sequence (P63096 whole entry, looked up): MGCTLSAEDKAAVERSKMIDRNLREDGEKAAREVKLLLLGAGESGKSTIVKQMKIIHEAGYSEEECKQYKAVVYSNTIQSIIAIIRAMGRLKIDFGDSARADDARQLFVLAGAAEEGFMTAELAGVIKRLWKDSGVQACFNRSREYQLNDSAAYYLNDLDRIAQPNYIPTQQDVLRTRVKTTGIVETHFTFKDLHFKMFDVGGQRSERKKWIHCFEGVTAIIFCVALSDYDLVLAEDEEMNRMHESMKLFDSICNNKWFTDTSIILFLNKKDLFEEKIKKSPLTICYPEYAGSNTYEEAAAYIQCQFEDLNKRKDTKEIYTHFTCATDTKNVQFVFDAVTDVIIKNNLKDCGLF
Cytochrome P450 2C19 (Homo sapiens), sequence (P33261 whole entry, looked up): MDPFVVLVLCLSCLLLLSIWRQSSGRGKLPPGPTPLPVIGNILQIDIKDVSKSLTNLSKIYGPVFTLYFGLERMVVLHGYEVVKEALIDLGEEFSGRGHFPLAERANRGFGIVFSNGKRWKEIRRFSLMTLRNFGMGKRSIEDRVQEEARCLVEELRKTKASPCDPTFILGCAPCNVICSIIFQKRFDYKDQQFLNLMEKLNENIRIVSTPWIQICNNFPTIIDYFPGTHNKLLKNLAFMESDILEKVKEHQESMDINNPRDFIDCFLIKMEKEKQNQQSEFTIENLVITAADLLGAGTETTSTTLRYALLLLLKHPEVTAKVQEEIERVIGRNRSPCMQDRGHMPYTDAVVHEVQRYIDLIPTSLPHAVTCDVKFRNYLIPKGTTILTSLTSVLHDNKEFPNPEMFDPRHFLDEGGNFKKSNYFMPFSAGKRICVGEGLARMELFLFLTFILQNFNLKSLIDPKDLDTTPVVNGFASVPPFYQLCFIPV
Pyruvate kinase (Leishmania mexicana), sequence (Q27686 2-499 E452W): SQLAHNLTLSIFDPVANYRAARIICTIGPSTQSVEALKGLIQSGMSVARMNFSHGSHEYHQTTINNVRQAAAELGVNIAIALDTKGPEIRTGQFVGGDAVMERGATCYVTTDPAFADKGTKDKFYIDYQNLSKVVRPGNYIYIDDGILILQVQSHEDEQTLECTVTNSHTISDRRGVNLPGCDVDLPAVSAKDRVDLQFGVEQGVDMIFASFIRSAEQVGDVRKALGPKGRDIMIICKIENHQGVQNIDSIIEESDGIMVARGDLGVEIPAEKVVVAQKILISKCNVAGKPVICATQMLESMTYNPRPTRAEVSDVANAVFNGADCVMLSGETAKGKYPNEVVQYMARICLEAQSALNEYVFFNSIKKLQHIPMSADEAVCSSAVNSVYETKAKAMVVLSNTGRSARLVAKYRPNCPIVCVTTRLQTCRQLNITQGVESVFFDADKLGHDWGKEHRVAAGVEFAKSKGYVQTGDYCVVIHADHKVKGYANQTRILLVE
Muscarinic acetylcholine receptor M1 (Rattus norvegicus), sequence (P08482 whole entry, looked up): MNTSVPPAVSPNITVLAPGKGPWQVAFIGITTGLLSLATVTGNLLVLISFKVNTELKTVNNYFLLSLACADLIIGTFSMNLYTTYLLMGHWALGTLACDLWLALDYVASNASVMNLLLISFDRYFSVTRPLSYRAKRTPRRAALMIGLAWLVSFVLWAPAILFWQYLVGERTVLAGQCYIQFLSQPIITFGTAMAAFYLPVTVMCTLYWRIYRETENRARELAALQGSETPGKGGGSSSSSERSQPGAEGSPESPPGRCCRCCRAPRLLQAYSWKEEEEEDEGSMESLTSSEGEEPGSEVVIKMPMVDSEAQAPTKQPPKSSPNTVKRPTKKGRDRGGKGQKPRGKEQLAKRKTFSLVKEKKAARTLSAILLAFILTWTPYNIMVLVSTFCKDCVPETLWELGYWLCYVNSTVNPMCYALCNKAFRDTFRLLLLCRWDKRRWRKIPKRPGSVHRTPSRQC

Consider `O=C(O)c1cc(=O)c2ccc(Cl)cc2[nH]1`, for which the activity change, negative = inhibition in [1] was -5.86% (inactive); in assay [3], 3.07% (inactive); in assay [22] (at 57.5 µM (top of the series)), 4.77% (inactive) and 6.7% (inactive). Moreover, the Potency result in [2], in assay [7], in assay [8], in assay [10], in assay [11] and in assay [12] was “inactive” in each case. Also, the Potency result in assay [14], in assay [16] and in [17] was “inactive” in each case. In addition, the activity, negative = inhibition in assay [4] is 42.7% (inactive). For the same molecule, the Potency in assay [5] and in assay [6] was > 46 µM (inactive) in each case. In addition, the outcome in [9], in [13], in [15], in assay [18], in assay [19] and in [20] was inactive. In addition, the result in [21] was inactive. Besides, in assay [22] (measured here: cell count channel max response), the max response was 15.1% and -2.23%.
